# Cycloheximide cs – counter-screen for Shiga toxin inhibitors: cycloheximide protein synthesis inhibition. cell reporter, cycloheximide protein synthesis inhibition counterscreen. max response, %. 12% of 300,000 active; in the data active means max response mostly above about 13%, no sharp cut-off; inactive means mostly below about 14%; further: read at 38.3 µM for the half of the compounds with a filed dose; 0% is about no effect
# Shiga toxin inh – Shiga toxin inhibition. Vero cells, Shiga toxin protein synthesis inhibition reporter. 9.2% of 290,000 active. inhibition, % at 38.7 µM; in the data active means inhibition mostly above about 28%, no sharp cut-off; inactive means mostly below about 43%; further: 0% is about no effect
# FBPA Giardia inh – blocks Giardia fructose-bisphosphate aldolase activity. A8B2U2. purified Giardia FBPA. Potency, µM (series often up to 59.6 µM), inactives show at the highest dose activity, negative = inhibition, actives largely listed as inhibitors. 0.71% of 290,000 active; further: potency means the concentration at half of the fitted maximal effect; on the % scale 0 is the no-effect control and ±100 the full control effect; nearly all actives have a fitted effect of over 55% in size
# Target sequence (A8B2U2 whole entry, looked up): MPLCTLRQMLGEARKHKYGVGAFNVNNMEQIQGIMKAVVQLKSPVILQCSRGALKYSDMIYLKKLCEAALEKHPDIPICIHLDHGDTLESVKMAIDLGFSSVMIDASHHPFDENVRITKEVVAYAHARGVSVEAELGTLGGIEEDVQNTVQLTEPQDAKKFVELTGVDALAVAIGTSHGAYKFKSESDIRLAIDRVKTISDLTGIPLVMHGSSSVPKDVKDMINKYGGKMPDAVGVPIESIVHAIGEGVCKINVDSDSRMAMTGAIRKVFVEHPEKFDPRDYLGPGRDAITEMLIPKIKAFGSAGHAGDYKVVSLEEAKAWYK
#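 40 nM FBPA preincubated 10 min at RT with compound (up to 57.5 uM final), then substrate plus GAPDH/TPI/NAD/arsenate coupling and diaphorase/resazurin added. Fluorescence read after 20 min at RT, 525/598 nm.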
# RE007 growth inh – less growth of the S. pombe RE007 Vpr strain. S. pombe RE007 Vpr strain, BacTiter-Glo ATP luminescence, 24 h. Potency, µM (top dose mostly 92.2 µM), for inactives: at the top dose activity change, negative = less growth, most hits filed as inhibitors. 0.21% of 360,000 active; active means well fitted falling curve with a large enough effect; inconclusive means small, poorly fitted or top-dose-only effect; inactive means no such curve, though single readings can be large or run the other way; further: potency means the concentration at half of the fitted maximal effect; on the % scale 0 is the no-effect control and ±100 the full control effect; nearly all actives have a fitted effect of over 50% in size
#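 Fission yeast strain RE007, carrying one chromosomally integrated HIV-1 vpr copy, was seeded at OD 0.01 in PMG+AL medium with 23 nL pinned compound. After 24 h at 30 °C and 99% humidity, viability was read by BacTiter-Glo luminescence.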
# LmPK inh – blocks Leishmania mexicana pyruvate kinase activity; Q27686; purified LmPK, Kinase-Glo ATP luminescence, 1 h; Potency, µM (series often up to 57.5 µM), inactives show at the top dose activity change, negative = inhibition, usual class: inhibitors; 0.37% of 290,000 active; AID 1721; further: potency means the concentration at half of the fitted maximal effect; on the % scale 0 is the no-effect control and ±100 the full control effect
#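 Pyruvate kinase activity monitored as ATP production (luciferase luminescence). Conditions: 0.1 nM enzyme, 0.5 mM PEP, 0.1 mM ADP, 1 h, RT; normalized against uninhibited and no-enzyme wells.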
# TbPYK inhibitor – blocks Trypanosoma brucei pyruvate kinase. Potency, µM (series often up to 76.8 µM), inactives show at the top dose activity, negative = inhibition, most hits filed as inhibitors. 0.12% of 410,000 active. TbPYK enzyme, Kinase-Glo Plus ATP luminescence, 45 min. Q57TT1. AID 624173; further: potency means the concentration at half of the fitted maximal effect; on the % scale 0 is the no-effect control and ±100 the full control effect; nearly all actives have a fitted effect of over 50% in size
#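 Readout: single end-point luminescence (Kinase-Glo Plus, 10 min). Reaction conditions were TbPYK/substrate plus 130 uM ADP, 45 min at RT, pH 7.2 TEA buffer. No-enzyme wells served as controls, and data were normalized before concentration-response fitting.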
# Active calls of the source: *; ? = inconclusive; nt = no result shown; [ ] = dose if it differs, or a comment. Shown is part of a subset that was picked to be rich in hits. Unless noted, the call rests on the fitted dose curve; in most records, active means well fitted curve in the direction sought with a large enough effect; inconclusive means small, poorly fitted or top-dose-only effect, or another doubt; inactive means no such curve, though single readings can be large; an effect the other way counts as inactive or inconclusive.
SMILES,Cycloheximide cs,Shiga toxin inh,FBPA Giardia inh,RE007 growth inh,LmPK inh,TbPYK inhibitor
Cc1ccc(C)c(N(C)C(=O)c2cn(C)c(=O)c3ccccc23)c1,nt,nt,nt,nt,nt,0%
CC1CCc2c(sc3nc(-c4cc5ccccc5oc4=O)nc(Cl)c23)C1 (stereo unspecified),nt,nt,nt,nt,nt,3%
C/C(=N\NC(=O)c1ccccc1)C1C2C=CC(C2)C1(C)C (stereo unspecified),48*,91*,11%,-3%,-5%,0%
O=C(Nc1cccc(O)c1)c1ccc(NC(=O)c2cccs2)cc1,74*,130*,nt,-17%,0%,4%
COc1cccc(CCc2nnc(CCC(=O)NCCc3cccc(C)n3)o2)c1,-5,-5,3%,-4%,1%,1%
O=C(Oc1ccc[nH]c1=O)c1ccccc1,nt,nt,nt,-9%,nt,-17%
O=C(NCCc1ccccn1)c1ccc2nc(Cc3ccccc3F)oc2c1,62*,105*,nt,2%,-12%,3%
Cc1cc(N(CCO)CCO)ccc1N=Nc1cc(F)ccc1F,41*,118*,-7%,-15%,-6%,5%
O=C(CN1C(=O)C2C3C=CC(C3)C2C1=O)OCC(=O)c1ccccc1 (stereo unspecified),21*,37*,-4%,-9%,-3%,6%
CCOCCCn1c(SCC(=O)NCc2ccco2)nc2c(sc3ccccc32)c1=O,32*,46,-6%,-15%[3.69 µM],7%,nt
O=C(NCCSCc1ccco1)Nc1cccc(Cl)c1,37*,40*,-11%,-15%,-2%,19%
Cc1ccnc(NC(=O)c2cccc(NC(=O)Cc3ccccc3)c2)c1,15*,41,3%,?,0%,0%
CCOC(=O)c1sc(Nc2ccccc2)nc1C,52*,56*,1%,?,-1%,-3%
O=Cc1cc(N=Nc2cccc(C(=O)O)c2)ccc1O,39*,76*,?,-13%,-4%,-16%
COc1ccc(/C=C/C(=O)NC2=NCCS2)cc1OC,38*,70*,3%,5%,3%,0%
O=C(CCN1C(=O)C2C3C=CC(C3)C2C1=O)Nc1ccc2ncccc2c1 (stereo unspecified),45*,64*,-28%,3%,-6%,-1%
Cc1ccc(-c2c(C)n3c4c(=O)n(C)c(=O)n(C)c4nc3n2-c2cccc(O)c2)cc1,nt,nt,nt,nt,nt,7%
O=C(N/N=C/c1cccc(Cl)c1)C1CCCC1,35*,54*,nt,-5%,0%,3%
COc1cccc2sc(NC(=O)c3ccc4c(c3)OCCO4)nc12,nt,nt,nt,nt,nt,-5%
O=C(/C=C/c1ccco1)Nc1cccc(NC(=O)/C=C/c2ccco2)n1,33*,103*,-17%,1%,1%,-7%
O=C(C1COc2ccccc2O1)N1CCc2ccccc2C1 (stereo unspecified),29*,60*,-6%,0%,4%,-5%
COc1ccccc1CN1CCN(C(=O)COc2cccc(C)c2)CC1,-4,-13,?,21%,-6%,9%
Cc1ccc(-c2nc(S(=O)(=O)c3ccc(C)cc3)c(SCC(=O)NC3CCCCC3)o2)cc1,nt,nt,nt,nt,nt,2%
O=C(Nc1ccc(NC(=O)c2cccs2)cc1)c1ccc(Cl)cc1,nt,nt,nt,nt,nt,-3%
Cc1nc2sc(C(=O)c3ccccc3)c(N)c2c(C)c1C,24*,31,10%,-6%,0%,3%
O=C(CCSCc1cnn(-c2ccccc2)c1-n1cccc1)NCc1ccc(Cl)cc1,nt,nt,nt,nt,nt,-5%
COc1ccc(/C=C/c2cc(C(F)(F)F)on2)cc1,40*,64*,-1%,-1%,1%,-4%
CN(CC(=O)N1CCCCCC1)S(=O)(=O)c1ccc(Br)s1,33*,80*,-1%,-14%,1%,-1%
C/C(=N\NC(=O)c1ccccc1)c1ccc(C)c([N+](=O)[O-])c1,-2,6,1%,15%,0%,-6%
